Bioassay records from PubChem BioAssay.
Marburg entry inh: Marburg virus entry inhibition; Marburg virus pseudotyped entry inhibition, cell reporter; Potency, µM (highest dose often 37.8 µM), actives largely listed as inhibitors; 1.8% of 300,000 active; AID 540276; calls by dose curve; tested in HEK293 cells
VACV mCherry inh: vaccinia inhibition (mCherry reporter). Vaccinia virus mCherry reporter infection, fluorescence. Potency, µM (doses to about 36.5 µM), actives largely listed as inhibitors. 0.63% of 310,000 active; calls by dose curve; tested in A549 cells; note: nearly all actives have a fitted effect of over 35% in size
FMDV antiviral: blocks foot and mouth disease virus; FMDV antiviral cell-based qHTS; 1.2% of 410,000 active; AID 1159524; Potency, µM (highest dose often 57.9 µM), actives largely listed as inhibitors; calls by dose curve; tested in HEK293T cells; note: read-out not given here; nearly all actives have a fitted effect of over 45% in size
Lassa entry inh: blocks Lassa virus binding to or entry into cells; Lassa virus pseudotype entry inhibition, cell reporter; Potency, µM (highest dose often 37.9 µM), actives largely listed as inhibitors; 1.2% of 300,000 active; calls by dose curve; tested in HEK293 cells; note: nearly all actives have a fitted effect of over 50% in size
VACV Venus inh: vaccinia inhibition (Venus reporter). Vaccinia virus Venus reporter expression, fluorescence. Potency, µM (highest dose often 36.5 µM), actives largely listed as inhibitors. 0.46% of 330,000 active. AID 720580; calls by dose curve; tested in A549 cells; note: nearly all actives have a fitted effect of over 30% in size
Hits are given with their value; - = inactive; ? = inconclusive; . = no result shown; ! = a repeat was not active. Rows were chosen to be rich in hits. Some 3.2% of all compounds tested hit in one or more screens of this group.

SMILES	Marburg entry inh	VACV mCherry inh	FMDV antiviral	Lassa entry inh	VACV Venus inh
COc1cccc([C@H]2Oc3ccc(OC)cc3C(=NOC[C@@H](C)[C@H](OCc3ccccc3)C(C)C)[C@H]2O)c1	-	.	.	.	.
COc1cccc(-c2nc(SCC(=O)NC3CCCC3)c(-c3ccccc3)[nH]2)c1	-	-	-	-	-
C[C@H](NC(=O)N1CCC(Cc2ccccc2)CC1)C(=O)O	-	-	-	-	-
O=C(Cn1ncc(Cl)c(Cl)c1=O)c1ccc2c(c1)OCCO2	?	?	?	13µM	-
CN(C)CCNc1cc(-c2ccncc2)nc2ccccc12	6.3µM	-	-	-	-
COc1cccc(Oc2nc(-c3ccncc3)nc3ccccc23)c1	?	-	?	?	-
Cc1nc2c(OCc3ccc(OC(F)F)cc3)cccn2c1N(C)C(=O)CCC1CCCC1	.	-	25µM	.	-
CCC(=O)N[C@@H]1c2ccccc2C2(CCN(Cc3cnc(N(C)C)s3)CC2)[C@H]1OC	.	-	-	.	-
O=C(NN=Cc1cc([N+](=O)[O-])ccc1O)c1cccc2ccccc12	10µM	?	-	7.1µM	?
Cn1nnnc1Sc1ncnc2scc(-c3ccc([N+](=O)[O-])cc3)c12	.	.	11µM	.	.
Cn1c(/C=C/c2ccccc2)nc2ccccc2c1=O	?	?	-	-	-
CCc1ccc2[nH]c(=O)c(CN(CCCN3CCOCC3)C(=O)Nc3ccc(Cl)cc3)cc2c1	?	?	-	?	-
CCC1CN(CCNC(=O)c2ccc3c(c2)OCO3)Cc2cc(OC)ccc2O1 (stereo not given)	.	-	-	.	-
COc1ccc(Cl)cc1NC(=O)CCS(=O)(=O)c1nc(-c2cccs2)cc(C(F)(F)F)n1	-	-	31.6µM	?	-
O=C(/C=C\Nc1ccccc1Br)c1ccc2c(c1)OCO2	5.62µM	-	-	.	-
C/C(=C\c1ccco1)CN1CCOc2ccc(CN3CCC(Oc4cccnc4)CC3)cc2C1	.	-	-	.	-
CNC(=O)/C(C#N)=C/c1c(N(Cc2ccccc2)Cc2ccccc2)nc2ccccn2c1=O	15.8µM	-	-	11.2µM	?
CC(Nc1cc(C)cc(C)c1)=[N+](C)CCNS(=O)(=O)c1ccc(Cl)cc1	10µM	?	-	-	-
Cc1nc(N)nc(N)c1-c1ccc(Cl)c(Cl)c1	?	1µM	-	1µM	1µM
CCOC(=O)c1c(CN2CCOCC2)n(-c2ccccc2)c2cc(Br)c(O)cc12	-	.	-	-	.
Oc1ccc(/C=N/NC(=S)Nc2cccnc2)cc1O	?	-	?	?	-
O=C(Nc1ccccn1)c1ccc(-c2ccccc2)cc1	1.1µM	-	-	?	-
CC(C)(C)c1ccc(C(=O)O/N=C(\N)c2ccccn2)cc1	?	-	0.1µM	?	-
CC(C)(C)C(=O)Nc1ccc(-c2nc3ccccc3c(=O)o2)cc1	?	-	4.47µM	?	-
O=C(Nc1nc2ccccc2s1)c1cccn(Cc2ccccc2)c1=O	.	-	-	-	-
SMILES	Marburg entry inh	VACV mCherry inh	FMDV antiviral	Lassa entry inh	VACV Venus inh
O=C(Nc1ccc(F)cc1)c1nn(-c2ccccc2)c(=O)cc1Cl	7.1µM	?	22µM	?	28µM
Cc1ccc(N2CCN(C(=O)c3cc(-c4ccc(F)cc4)[nH]c3C)CC2C)cc1 (stereo not given)	?	10µM	-	?	?
Nc1ncc(S(=O)(=O)c2ccc([N+](=O)[O-])cc2)s1	-	7.08µM	-	-	?
O=C(NCc1ccccc1)C(c1ccccc1)N(Cc1ccc2c(c1)OCO2)C(=O)Cc1cccs1 (stereo not given)	?	?	-	12.6µM	-
O=C(Cc1ccccc1)Nc1ccc2c(c1)OC1(CCCC1)O2	?	-	-	-	-
Cc1ccc(OCCNC(=O)C(C)SCC(=O)Nc2ccc(F)cc2)cc1 (stereo not given)	.	.	-	.	.
CN(Cc1ccc(OC(F)F)cc1)C(=O)c1cccc(S(=O)(=O)N2CCN(Cc3ccccc3)CC2)c1	?	-	12.6µM	?	-
COc1ccc(-c2nc3ccc(Cl)cn3c2NC2CCCCC2)cc1SC1CCCCC1	.	?	-	.	-
O=C(NCC1CCC2(CCN(Cc3cc4ccccc4o3)CC2)O1)c1ccccc1 (stereo not given)	.	-	-	.	-
COc1ccc(O)c(/C=N/NC(=O)c2ccc(N3CCCC3=O)cc2)c1	?	2.8µM	-	?	?
N#CC1(NC(=O)COc2cccnc2[N+](=O)[O-])CCCCC1	-	-	-	-	-
CC(C(=O)NC1CCCC1)N(C(=O)Cn1nnc(-c2ccc(F)cc2)n1)c1ccccc1F (stereo not given)	8.2µM	-	-	?	-
O=C(Nc1cccc(NC(=O)c2ccccc2Cl)c1)c1ccc([N+](=O)[O-])o1	?	7.9µM	-	?	?
COC(=O)c1ccc(CN2C(=O)[C@@]3(CC(C)=C[C@@H](COc4ccccc4)O3)c3ccccc32)cc1	-	.	.	.	.
Cc1ccc(C)c(-c2cc(C(=O)Nc3sc(C)c(C)c3C(N)=O)c3ccccc3n2)c1	?	.	22µM	?	.
COC(=O)c1ccc(CCc2cc(O)ccc2O)cc1	?	?	-	12.6µM	-
CCc1ccc(C(C)(O)C(CN2CCOCC2)c2ccccc2)cc1 (stereo not given)	-	-	-	-	-
COc1ccc2c(c1)OC(C)CN(CCNC(=O)c1cc3cc(F)ccc3[nH]1)C2 (stereo not given)	.	-	-	.	-
CCOc1ccc(-c2nc(-c3cccnc3)no2)cc1	5.6µM	-	-	10µM	-
Cc1ccc2[nH]c(C)c(/C=C/c3cc[n+](C)cc3)c2c1	8.9µM	?	-	3.2µM	-
COc1ccc(Cn2nnnc2C(c2ccccn2)N2CCN(c3ccc(O)cc3)CC2)cc1 (stereo not given)	.	-	.	.	-
COc1ccccc1OCCn1cc(C(=O)c2ccco2)c2ccccc21	?	?	25µM	-	-
CCN1CCN(c2ccc(NC(=O)c3ccc4c(c3)[nH]c(=O)n4Cc3ccc(OC)cc3)cc2)CC1	7.94µM	?	-	?	?
O=C(c1ccoc1)N1CCN(c2cc(-c3ccccc3)nc3cc(-c4ccc(Br)cc4)nn23)CC1	.	-	22µM	.	-
c1ccc2sc(Sc3ncnc4sccc34)nc2c1	?	-	-	-	-
SMILES	Marburg entry inh	VACV mCherry inh	FMDV antiviral	Lassa entry inh	VACV Venus inh
Nc1cccc(/C=C2\C=Cc3ccccc32)c1	.	-	.	.	-
O=C(c1ccc2c(c1)N(Cc1ccccc1F)C(=O)c1ccccc1S2=O)N1CCOCC1 (stereo not given)	-	-	-	-	-
Clc1ccc2c(c1)C(c1ccccc1Cl)=NCc1nnc(Br)n1-2	?	12.6µM	-	-	?
Cc1cc(Sc2nc(N)ncc2[N+](=O)[O-])ncn1	?	-	?	-	-
COc1cc2nc(N3CCN(C(=O)OCc4ccccc4)C(C(=O)NC(C)(C)C)C3)nc(N)c2cc1OC (stereo not given)	11µM	.	.	?	.
COc1ccc(-c2ccc(/C=C3/C(=N)N4C(C)=CSC4=NC3=O)o2)c([N+](=O)[O-])c1	-	-	39.8µM	-	-
